# In PMC7862700, “An all-to-all approach to the identification of sequence-specific readers for epigenetic DNA modifications on cytosine”:
# Key:
# Assay in all cases: DAPPL (digital affinity profiling via proximity ligation, sequencing); 10 mM Tris-HCl pH 7.5, 50 mM NaCl, 1 mM DTT, 4% glycerol, room temperature, 30 min; GST-TFs on glutathione beads, 16-mer random dsDNA library, 0.1% formaldehyde crosslink after washing; high values mean tight binding
# Conditions in all cases: protein: recombinant; tags: N-terminal GST; dsDNA, one strand shown
# FLI1 = target: T1, FLI1 (Homo sapiens, UniProt Q01543 1-452)
# T1 sequence: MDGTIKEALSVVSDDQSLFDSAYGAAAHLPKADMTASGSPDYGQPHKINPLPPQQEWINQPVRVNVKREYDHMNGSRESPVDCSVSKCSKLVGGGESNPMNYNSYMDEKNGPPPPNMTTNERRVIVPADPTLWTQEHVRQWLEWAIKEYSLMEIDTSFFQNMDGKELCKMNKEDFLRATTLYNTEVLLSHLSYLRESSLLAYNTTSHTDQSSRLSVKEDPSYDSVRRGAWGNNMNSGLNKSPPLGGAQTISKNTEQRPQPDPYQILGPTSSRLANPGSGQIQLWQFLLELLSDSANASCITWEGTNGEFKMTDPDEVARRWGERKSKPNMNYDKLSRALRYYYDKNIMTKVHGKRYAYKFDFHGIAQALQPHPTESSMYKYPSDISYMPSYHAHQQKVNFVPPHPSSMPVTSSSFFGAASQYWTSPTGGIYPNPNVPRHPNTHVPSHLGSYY
# Method in brief: (§1)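 Pools were built from human transcription factors expressed in yeast as GST fusions, captured on glutathione beads and DNA-barcoded, along with a tag-only sample. Incubation with 200 nmole of a 16-mer random double-stranded DNA library lasted 30 min at room temperature in Tris/NaCl/DTT/glycerol buffer, and was followed by washing, 0.1% formaldehyde crosslinking, proximity ligation, PCR amplification and Illumina NextSeq500 sequencing. Binding signal is the quotient of each hexamer's read frequency for a factor and its frequency for the tag-only sample.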
# ELK1 = target: T2, ELK1 (Homo sapiens, UniProt P19419 1-428)
# T2 sequence: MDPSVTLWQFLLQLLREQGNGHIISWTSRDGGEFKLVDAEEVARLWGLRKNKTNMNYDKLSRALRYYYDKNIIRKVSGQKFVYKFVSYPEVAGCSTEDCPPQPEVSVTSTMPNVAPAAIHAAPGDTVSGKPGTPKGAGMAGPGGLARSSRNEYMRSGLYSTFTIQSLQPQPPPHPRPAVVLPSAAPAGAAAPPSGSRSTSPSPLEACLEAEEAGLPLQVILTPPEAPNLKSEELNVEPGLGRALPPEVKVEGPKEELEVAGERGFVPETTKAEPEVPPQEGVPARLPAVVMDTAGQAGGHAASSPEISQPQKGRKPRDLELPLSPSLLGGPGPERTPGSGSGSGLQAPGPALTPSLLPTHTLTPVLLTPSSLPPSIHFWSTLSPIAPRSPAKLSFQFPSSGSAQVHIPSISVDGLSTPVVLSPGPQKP
# Method in brief: as §1
# GABPA = target: T3, GABPA (Homo sapiens, UniProt Q06546 1-454)
# T3 sequence: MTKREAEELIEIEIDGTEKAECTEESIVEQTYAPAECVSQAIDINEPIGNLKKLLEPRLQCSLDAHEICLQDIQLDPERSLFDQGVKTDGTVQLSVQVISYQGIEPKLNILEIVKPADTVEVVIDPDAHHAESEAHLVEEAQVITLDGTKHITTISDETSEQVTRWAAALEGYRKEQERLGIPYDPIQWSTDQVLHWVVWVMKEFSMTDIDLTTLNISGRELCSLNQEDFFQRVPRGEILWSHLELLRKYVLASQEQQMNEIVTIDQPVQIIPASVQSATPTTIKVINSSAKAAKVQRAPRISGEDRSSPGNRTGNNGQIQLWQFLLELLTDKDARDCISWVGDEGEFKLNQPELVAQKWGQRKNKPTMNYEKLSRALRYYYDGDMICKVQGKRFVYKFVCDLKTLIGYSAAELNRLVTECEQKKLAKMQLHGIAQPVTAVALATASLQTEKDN
# Method in brief: as §1
# ERG = target: T4, ERG (Homo sapiens, UniProt P11308 1-479)
# T4 sequence: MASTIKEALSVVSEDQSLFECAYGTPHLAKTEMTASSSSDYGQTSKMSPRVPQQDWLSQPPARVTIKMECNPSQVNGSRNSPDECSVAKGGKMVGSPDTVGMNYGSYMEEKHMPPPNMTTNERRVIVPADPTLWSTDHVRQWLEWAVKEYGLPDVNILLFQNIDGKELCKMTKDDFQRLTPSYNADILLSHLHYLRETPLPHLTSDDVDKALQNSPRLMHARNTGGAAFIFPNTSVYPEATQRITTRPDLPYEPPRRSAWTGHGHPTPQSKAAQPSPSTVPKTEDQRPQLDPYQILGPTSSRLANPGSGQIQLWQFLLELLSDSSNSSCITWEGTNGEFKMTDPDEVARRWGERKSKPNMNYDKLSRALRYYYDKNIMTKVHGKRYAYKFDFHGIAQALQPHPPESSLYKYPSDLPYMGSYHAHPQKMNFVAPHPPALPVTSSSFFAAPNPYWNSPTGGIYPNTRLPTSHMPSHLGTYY
# Method in brief: as §1
# ELF1 = ELF1 (Homo sapiens, UniProt P32519 1-619)
# ELF1, sequence (P32519 whole entry): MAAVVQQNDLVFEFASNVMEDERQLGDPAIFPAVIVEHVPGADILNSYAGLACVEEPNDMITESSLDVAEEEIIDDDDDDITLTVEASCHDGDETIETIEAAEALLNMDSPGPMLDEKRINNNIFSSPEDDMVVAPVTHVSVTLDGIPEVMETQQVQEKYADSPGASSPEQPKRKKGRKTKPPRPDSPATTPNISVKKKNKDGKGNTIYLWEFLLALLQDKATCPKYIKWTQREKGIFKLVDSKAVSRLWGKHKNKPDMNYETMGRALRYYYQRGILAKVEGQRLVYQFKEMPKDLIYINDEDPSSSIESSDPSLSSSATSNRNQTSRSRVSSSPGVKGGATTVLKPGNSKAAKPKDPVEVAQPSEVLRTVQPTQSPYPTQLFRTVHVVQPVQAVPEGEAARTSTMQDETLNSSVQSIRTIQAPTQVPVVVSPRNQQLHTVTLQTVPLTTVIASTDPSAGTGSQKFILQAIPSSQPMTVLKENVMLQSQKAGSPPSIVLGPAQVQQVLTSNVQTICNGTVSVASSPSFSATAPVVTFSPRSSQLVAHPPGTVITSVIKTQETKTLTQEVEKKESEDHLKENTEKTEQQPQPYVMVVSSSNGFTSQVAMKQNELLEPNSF
# Method in brief: as §1
# EHF = target: T5, EHF (Homo sapiens, UniProt Q9NZC4 1-300)
# T5 sequence: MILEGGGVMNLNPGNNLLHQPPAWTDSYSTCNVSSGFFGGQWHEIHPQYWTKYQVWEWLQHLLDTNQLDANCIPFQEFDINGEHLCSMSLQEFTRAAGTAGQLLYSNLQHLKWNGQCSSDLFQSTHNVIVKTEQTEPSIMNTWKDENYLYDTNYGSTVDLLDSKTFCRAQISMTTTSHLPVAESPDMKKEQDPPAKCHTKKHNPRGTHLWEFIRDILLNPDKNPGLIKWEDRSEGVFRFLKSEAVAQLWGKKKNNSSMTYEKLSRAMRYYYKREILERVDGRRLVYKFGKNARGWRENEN
# Method in brief: as §1
# SPI1 = SPI1 (Homo sapiens, UniProt P17947 1-270)
# Method in brief: as §1
# SPIB = SPIB (Homo sapiens, UniProt Q01892 1-262)
# SPIB, sequence (Q01892 whole entry): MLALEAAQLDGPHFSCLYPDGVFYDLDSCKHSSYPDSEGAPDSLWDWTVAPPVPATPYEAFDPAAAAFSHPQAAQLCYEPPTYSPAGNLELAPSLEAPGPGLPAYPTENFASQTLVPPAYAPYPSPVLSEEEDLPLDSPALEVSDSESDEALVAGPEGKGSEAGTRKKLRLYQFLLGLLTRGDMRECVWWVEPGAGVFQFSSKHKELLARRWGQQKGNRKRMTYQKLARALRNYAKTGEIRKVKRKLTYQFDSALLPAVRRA
# Method in brief: as §1
# ELK3 = target: T6, ELK3 (Homo sapiens, UniProt P41970 1-407)
# T6 sequence: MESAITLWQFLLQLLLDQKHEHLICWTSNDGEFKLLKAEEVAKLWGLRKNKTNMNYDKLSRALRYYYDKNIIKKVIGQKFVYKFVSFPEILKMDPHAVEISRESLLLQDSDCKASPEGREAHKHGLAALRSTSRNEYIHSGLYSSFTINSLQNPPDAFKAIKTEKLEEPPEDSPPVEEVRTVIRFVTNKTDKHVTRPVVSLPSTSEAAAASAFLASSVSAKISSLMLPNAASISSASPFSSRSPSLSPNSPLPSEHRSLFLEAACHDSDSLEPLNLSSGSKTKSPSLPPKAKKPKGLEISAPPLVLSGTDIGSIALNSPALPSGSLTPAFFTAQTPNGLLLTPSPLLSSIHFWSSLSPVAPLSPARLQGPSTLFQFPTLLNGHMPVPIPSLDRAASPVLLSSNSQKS
# Method in brief: as §1
# ETV5 = ETV5 (Homo sapiens, UniProt P41161 1-510)
# ETV5, sequence (P41161 whole entry): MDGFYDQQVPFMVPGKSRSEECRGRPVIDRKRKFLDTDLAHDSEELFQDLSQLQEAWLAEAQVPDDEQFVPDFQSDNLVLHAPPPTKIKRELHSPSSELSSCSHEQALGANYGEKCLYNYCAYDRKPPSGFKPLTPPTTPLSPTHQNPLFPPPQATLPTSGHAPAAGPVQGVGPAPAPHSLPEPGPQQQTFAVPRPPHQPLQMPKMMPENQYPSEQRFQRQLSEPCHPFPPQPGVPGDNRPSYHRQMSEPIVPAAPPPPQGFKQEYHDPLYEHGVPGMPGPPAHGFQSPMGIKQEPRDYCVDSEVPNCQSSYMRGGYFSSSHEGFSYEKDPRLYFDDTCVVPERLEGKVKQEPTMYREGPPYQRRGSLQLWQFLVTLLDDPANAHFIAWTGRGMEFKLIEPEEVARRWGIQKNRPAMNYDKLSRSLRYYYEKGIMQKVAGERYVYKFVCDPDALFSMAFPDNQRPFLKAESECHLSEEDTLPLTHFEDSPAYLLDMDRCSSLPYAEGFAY
# Method in brief: as §1
sequence,measurement,setting,value
CTGCGG,binding signal,FLI1,"1.23 fold enrichment (6-mer frequency, TF over GST control)"
same,binding signal,ELK1,"1.26 fold enrichment (6-mer frequency, TF over GST control)"
same,binding signal,GABPA,"1.05 fold enrichment (6-mer frequency, TF over GST control)"
same,binding signal,ERG,"1.1 fold enrichment (6-mer frequency, TF over GST control)"
same,binding signal,ELF1,"1.18 fold enrichment (6-mer frequency, TF over GST control)"
same,binding signal,EHF,"1.3 fold enrichment (6-mer frequency, TF over GST control)"
same,binding signal,SPI1,"1.03 fold enrichment (6-mer frequency, TF over GST control)"
same,binding signal,SPIB,"1.09 fold enrichment (6-mer frequency, TF over GST control)"
same,binding signal,ELK3,"1.05 fold enrichment (6-mer frequency, TF over GST control)"
same,binding signal,ETV5,"1.16 fold enrichment (6-mer frequency, TF over GST control)"
